# Sampled rows, rich in hits. Any-hit rate of the full collection: about 3.8%.
# TGFb SMAD3 inh = qHTS for Inhibitors of TGF-b; actives 1.2% (n = 410,000); Potency, µM (doses to about 46.1 µM), for the others: top-dose activity, negative = inhibition, actives largely listed as inhibitors; AID 588855, 2011; HepG2 CAGA-GFP TGF-b/SMAD3 reporter, GFP fluorescence, 18 h; TGF-beta stimulated, 500 pg/mL final; further: on the % scale 0 is the no-effect control and ±100 the full control effect; nearly all actives have a fitted effect of over 65% in size
#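 TGF-beta reporter screen: HEPG2 CAGA-GFP, 1% FBS, 500 pg/mL TGF-beta final, 18 h; per-cell GFP summed per well; curves fitted and categorized by class.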
# HepG2 viability = qHTS for Inhibitors of TGF-b: Cytotox Counterscreen; HepG2 CAGA-GFP viability, ATP luminescence, 18 h; Potency, µM (top dose mostly 46.1 µM), for the others: top-dose activity change, negative = cytotoxicity, usual class: cytotoxic; actives 0.76% (n = 410,000)
#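 HepG2 CAGA-GFP cells (1000/well, DMEM with 1% FBS) received compound, then TGF-beta at 500 pg/mL final, and were incubated 18 hours at 37 degrees C. Viability was read by CellTiter-Glo luminescence. Media-only wells were set as complete cell-killing and DMSO as no toxicity.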
# A549 tox-1 = Nrf2 qHTS screen for inhibitors: counterscreen for cytotoxicity; Potency, µM (series often up to 46 µM), for the others: at the highest dose activity change, negative = cytotoxicity, usual class: inhibitors; A549 ARE-Fluc cells, CellTiter-Fluor viability, 18-24 h; actives 0.16% (n = 390,000); further: on the % scale 0 is the no-effect control and ±100 the full control effect
#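 A549 ARE-Fluc cells in 5% FBS OPTI-MEM, 5000 cells/well, rested 2 h then exposed to compounds in concentration-response for 18-24 h at 37 °C. Viability by CellTiter-Fluor fluorescence (Ex 405/Em 525) after 30 min; luciferase luminescence (BugLite, 15 min, RT) read afterwards.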
# S2 tox = Viability Counterscreen for Primary qHTS for Inhibitors of ATXN expression; S2 cells (HEK-293 line with an ATXN2-luciferase reporter) viability, CellTiter-Fluor protease fluorescence, 24 h; Potency, µM (series often up to 56.7 µM), usual class: cytotoxic; actives 0.49% (n = 400,000); AID 651635, 2014; further: nearly all actives have a fitted effect of over 40% in size
# Nrf2 block = Nrf2 qHTS screen for inhibitors; actives 2.1% (n = 360,000); A549 ARE-Fluc reporter, luciferase luminescence, 18-24 h; AID 504444, 2011; Potency, µM (titrated, usually from 46 µM), for the others: at the top dose activity change, negative = inhibition, hits mostly inhibitors; further: on the % scale 0 is the no-effect control and ±100 the full control effect; nearly all actives have a fitted effect of over 60% in size
#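 Nrf2 activity is the BugLite luminescence, read 15 min after reagent at room temperature, following CellTiter-Fluor cytotoxicity readout (30 min, 37C). Compound titrations were applied for 18-24 h to 5000 A549 ARE_Fluc cells/well in 5% FBS OPTI-MEM.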
# ATXN2 expr inh = Primary qHTS for Inhibitors of ATXN expression | HEK-293 ATXN2-luciferase reporter, luminescence, 24 h | actives 0.72% (n = 360,000) | Potency, µM (top dose mostly 57 µM), without a hit: top-dose activity change, negative = inhibition, most hits filed as inhibitors | AID 1745845, 2022; further: on the % scale 0 is the no-effect control and ±100 the full control effect; nearly all actives have a fitted effect of over 55% in size
#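 qHTS (up to 57 uM final) was run with 24 h compound exposure of reporter cells at 37 °C. Each well was multiplexed: SteadyGlo luminescence measured ATXN2-luciferase expression after a fluorogenic Gly-Phe-AFC viability readout (25 uM final).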
# FLuc enzyme inh = Nrf2 qHTS screen for inhibitors: Purified Fluc Biochemical Counterscreen for Hit Validation; shares compounds with Nrf2 block; Potency, µM (series often up to 57.5 µM), inactives show at the top dose activity change, negative = inhibition, actives largely listed as inhibitors; actives 4% (n = 1,400); purified firefly luciferase, luminescence inhibition; AID 720522, 2013; further: on the % scale 0 is the no-effect control and ±100 the full control effect; nearly all actives have a fitted effect of over 65% in size
# Target sequence (P08659 whole entry, looked up): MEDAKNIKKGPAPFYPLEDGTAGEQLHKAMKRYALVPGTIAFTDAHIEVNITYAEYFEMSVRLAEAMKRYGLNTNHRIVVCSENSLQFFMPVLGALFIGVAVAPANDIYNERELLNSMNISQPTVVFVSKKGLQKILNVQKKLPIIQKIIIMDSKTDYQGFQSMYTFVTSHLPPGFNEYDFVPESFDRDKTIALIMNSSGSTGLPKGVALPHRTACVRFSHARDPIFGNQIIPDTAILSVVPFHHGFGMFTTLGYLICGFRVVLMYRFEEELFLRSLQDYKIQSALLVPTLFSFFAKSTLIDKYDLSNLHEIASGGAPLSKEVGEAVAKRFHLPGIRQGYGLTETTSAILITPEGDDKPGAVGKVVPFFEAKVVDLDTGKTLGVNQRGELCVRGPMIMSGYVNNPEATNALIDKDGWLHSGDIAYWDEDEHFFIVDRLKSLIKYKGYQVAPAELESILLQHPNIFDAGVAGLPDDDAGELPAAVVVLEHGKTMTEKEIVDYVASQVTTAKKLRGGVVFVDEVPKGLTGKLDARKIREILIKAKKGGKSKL
# A549 tox-2 = Nrf2 qHTS screen for inhibitors: A549 ARE-Fluc Cytotoxicity Counterscreen for Hit Validation; A549 ARE-Fluc cells, cytotoxicity counterscreen; Potency, µM (top dose mostly 46.1 µM), inactives show at the top dose activity change, negative = cytotoxicity, most hits filed as inhibitors; shares compounds with Nrf2 block; actives 2% (n = 1,400);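 further: cells exposed to compounds for 18 to 24 hours; on the % scale 0 is the no-effect control and ±100 the full control effect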
# Nrf2 ARE inh = Nrf2 qHTS screen for inhibitors: Nrf2 A549 ARE-Fluc Confirmation Assay for Hit Validation | shares compounds with Nrf2 block | A549 ARE-firefly luciferase reporter, luminescence | Potency, µM (series often up to 46.1 µM), inactives show top-dose activity change, negative = inhibition, actives largely listed as inhibitors | actives 74% (n = 1,400) | AID 720524, 2013; further: on the % scale 0 is the no-effect control and ±100 the full control effect; nearly all actives have a fitted effect of over 65% in size
# Numbers without * were called inactive; i = inactive; ? = inconclusive; . = no result given. The call rests on the fitted dose curve; in most records, active means well fitted curve in the direction sought with a large enough effect; inconclusive means small, poorly fitted or top-dose-only effect, or another doubt; inactive means no such curve, though single readings can be large; an effect the other way counts as inactive or inconclusive. Potency means the concentration at half of the fitted maximal effect.
SMILES,TGFb SMAD3 inh,HepG2 viability,A549 tox-1,S2 tox,Nrf2 block,ATXN2 expr inh,FLuc enzyme inh,A549 tox-2,Nrf2 ARE inh
CCn1c(-c2ccccc2F)nc2cc(NC(C)=O)cc(C(=O)N(C)Cc3ccccn3)c21,.,.,.,i,.,.,.,.,.
O=C(CSc1nnc(CNC(=O)c2c(F)cccc2Cl)o1)Nc1ccccc1F,?,-3.5%,-5.4%,.,?,.,.,.,.
O=C(O)/C=C\c1cccc(-n2nnnc2SCc2ccccc2F)c1,7.4%,9.2%,-0.3%,i,4.7%,-1.9%,.,.,.
COc1cc2c(cc1OC)CN(C(=O)CN1CCN(S(=O)(=O)c3ccccc3Br)CC1)CC2,17.0%,-9.9%,-6.8%,i,1.84µM*,.,2.7%,-16.4%,-4.7%
Cc1c(C(=O)N2CCCCC2)oc2ccc(S(=O)(=O)N3CC(C)CC(C)C3)cc12 (centres undefined),11.2µM*,-30.6%,-12.1%,i,9.2µM*,?,-0.9%,-14.2%,9.2µM*
Cc1ccccc1OCCN(C#N)c1nc(N(C)C)nc(N(C)C)n1,-5.7%,-49.3%,28.0%,?,?,-30.5%,.,.,.
O=S(=O)(NCC(c1ccco1)S(=O)(=O)c1cccs1)c1ccc(Cl)cc1 (centres undefined),?,-25.6%,0.5%,.,.,.,.,.,.
CC1CCC(C(C)C)C(OC(=O)Cn2c(-c3ccc(F)cc3)[n+](C)c3ccccc32)C1 (centres undefined),8.91µM*,-50.9%,?,?,8.2µM*,8.91µM*,-1.8%,?,9.2µM*
Cc1cc(C)c2c(N)c3cccc(C)c3nc2n1,?,26.2%,-9.3%,.,7.31µM*,13.4µM*,-12.3%,-1.7%,3.26µM*
CC(=O)N1CCc2cc(Br)cc(S(=O)(=O)NCCc3cccc(C)c3)c21,?,-22.7%,9.9%,.,.,.,.,.,.
COC(=O)[C@H](CCSC)NC(=O)N1CCC(C)CC1,-1.8%,-4.6%,-2.9%,i,10.2%,5.0%,.,.,.
Cc1cccc(C)c1-n1nnnc1C1(C)CCC(=O)N1c1ccc(N2CCOCC2)cc1 (centres undefined),.,.,.,i,.,9.6%,.,.,.
CC(C)c1ccc(NC(=O)Cn2cc(S(=O)(=O)Cc3cccc(Cl)c3)c3ccccc32)cc1,?,-46.3%,-4.7%,.,?,.,.,.,.
O=C1c2cccc3cc([N+](=O)[O-])cc(c23)C(=O)N1CCN1CCCC1,5.01µM*,-41.0%,?,i,1.84µM*,?,-1.0%,?,?
Cc1ccc(NS(=O)(=O)c2ccc(C(=O)NC3CCN(Cc4ccccc4)CC3)cc2)cc1,?,-28.4%,?,i,5.8µM*,-33.2%,2.1%,-23.8%,7.31µM*
CCN(CC)S(=O)(=O)c1ccc(NC(=O)c2ccc(N3CCCC3=O)cc2)cc1,4.2%,-1.1%,-15.8%,i,1.46µM*,-19.3%,-1.1%,-5.5%,7.31µM*
CCC(=O)c1ccc(OCc2ccc(C(=O)c3ccccc3)cc2)cc1,-21.8%,-6.3%,?,i,7.31µM*,.,-2.0%,-2.4%,8.2µM*
Cc1oc(-c2ccccc2F)nc1CSCC(=O)N1CCN(c2ccccc2)CC1,?,-49.5%,-22.3%,?,7.31µM*,?,2.3%,-8.4%,11.6µM*
CC(=O)N(C)C1=C(N2CCOCC2)C(=O)c2ccccc2C1=O,1.58µM*,0.562µM*,8.2µM*,3.55µM*,0.461µM*,1.41µM*,-19.7%,16.4µM*,5.8µM*
O=S(=O)(NC1CCc2ccccc21)c1ccc(S(=O)(=O)N2CCCC2)cc1 (centres undefined),?,-25.6%,-2.6%,i,4.11µM*,-4.2%,0.7%,1.3%,?
O=C(CN1C(=O)c2ccccc2S1(=O)=O)c1ccc2c(c1)OCCO2,-14.9%,-7.4%,12.0%,i,0.0731µM*,.,-21.8%,11.0%,5.17µM*
O=C(NNC(=S)NCc1ccccc1)c1ccccc1OC(F)F,3.4%,-1.1%,13.1%,i,-2.8%,-4.5%,.,.,.
O=C(OCCOc1ccc(Cl)cc1)c1cc(S(=O)(=O)N2CCCCC2)ccc1N1CCOCC1,?,-20.4%,-13.9%,?,8.2µM*,.,4.0%,-10.3%,8.2µM*
Cc1ccc(-n2c3c(cc(-c4nc(-c5ccc(Cl)cc5)cs4)c2=O)C(=O)CC(C)(C)C3)cc1,-13.0%,-5.6%,2.8%,i,10.4%,11.5%,.,.,.
Cc1cc(N(C)C)cc(C)c1/C=C/c1cc[n+](C)c2ccccc12,8.91µM*,-25.2%,.,.,.,.,-12.4%,-21.8%,.
CC1=Nc2cc(C(=O)NCCc3ccc(Cl)cc3)ccc2Sc2ccc(C)cc21,8.91µM*,-17.4%,?,.,5.17µM*,.,-8.6%,-26.4%,20.6µM*
CCOC(=O)c1cc(C)n(CC2CCC(C(=O)Nc3ccc(Cl)cc3)CC2)c1C (centres undefined),8.91µM*,-24.9%,?,.,8.2µM*,.,-11.7%,-24.4%,13µM*
Cc1cc(C)c(S(=O)(=O)NCc2ccncc2)c(C)c1,-2.3%,-18.6%,-17.5%,i,?,-19.3%,0.107µM*,-1.7%,0.206µM*
CCCc1sc(N/N=C/c2ccccn2)nc1-c1ccc(Br)cc1,?,-17.2%,?,.,2.91µM*,2.82µM*,-29.3%,-29.5%,5.8µM*
